Assay outcomes (PubChem)
Sampled rows, rich in hits. Any-hit rate of the full collection: about 6.7%.
C diff HTS: C. difficile growth inhibition; Clostridium difficile clinical isolate growth, OD600, 24 h; stronger effect = lower value; growth activity, negative = inhibition, % at 16 µg/mL (by protocol); actives 0.25% (n = 86,000); AID 1259249;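 active = mean growth activity at or below -80% and every replicate also at or below -80%; inconclusive = mean at or below -80% but some replicate above -80%; inactive = mean growth activity above -80%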;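 also: 0% = DMSO wells and -100% = levofloxacin 16 µg/mL wells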
Pf Dd2 growth: P. falciparum Dd2 growth inhibition; activity change, % at 10 µM; actives 2.3% (n = 94,000); SYBR Green, 72 h; stronger effect = lower value; in the data active = activity change below about -80%; inconclusive = no clear call, values can overlap the other calls
T cruzi growth-1: blocks T. cruzi growth in NIH3T3 culture; T. cruzi beta-gal in NIH3T3, GalScreen luminescence, 90 h; inhibition, % at 8.34 µM; actives 5.9% (n = 77,000);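 active = mean inhibition above about 93%, with at least 55% of replicates each passing it, limit read from the data, passing the limit was not always enough; inconclusive = only one of those two conditions holds; inactive = neither condition holds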
T cruzi growth-2: blocks T. cruzi growth in NIH3T3 host cells. actives 72% (n = 5,600). inhibition, % at 8.35 µM. T. cruzi beta-gal in NIH3T3, GalScreen luminescence, 90 h. shares compounds with T cruzi growth-1;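 active = mean replicate inhibition above about 95% and at least 55% of replicates individually reaching it, limit read from the data; inconclusive = only one of the two criteria is met; inactive = neither criterion is met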
T cruzi growth-3: inhibitors of T. cruzi proliferation | shares compounds with T cruzi growth-1 | T. cruzi beta-gal in NIH3T3, GalScreen luminescence, 90 h | inhibition, % at 2.09 µM | actives 21% (n = 5,600) | AID 651740;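 active = mean inhibition above about 95%, with at least 55% of replicates also reaching it, limit read from the data; inconclusive = meets just one of the two conditions; inactive = meets neither condition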;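 also: plate controls were neutral control median for no effect and positive control median for full effect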
NIH3T3 tox: NIH/3T3 (mouse) viability loss; AID 651742; shares compounds with T cruzi growth-1; NIH/3T3 viability, CellTiter-Glo ATP luminescence, 90 h; actives 14% (n = 5,600); cytotoxicity (signal decrease), % at 8.35 µM;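 active = mean signal decrease across replicates above about 35% based on untreated-well scatter, with enough replicates individually passing, limit read from the data; inconclusive = no rule stated though some were filed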;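 also: 0% = median of neutral control wells and 100% = median of positive control wells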
3T3 cytotox 2: kills mouse NIH/3T3 fibroblasts | shares compounds with T cruzi growth-1 | NIH/3T3 viability, CellTiter-Glo ATP luminescence, 90 h | inhibition, % at 24.9 µM | actives 56% (n = 5,600) | AID 651744;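 active = mean loss of cell viability signal at or above a set limit, and enough replicates individually reaching it; inconclusive = meets only the mean limit or only the replicate share; inactive = meets neither condition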;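 also: 0% = median of neutral control wells and 100% = median of positive control wells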
Starred values were filed as active, the others as inactive; ? = inconclusive; . = no result given.

SMILES | C diff HTS | Pf Dd2 growth | T cruzi growth-1 | T cruzi growth-2 | T cruzi growth-3 | NIH3T3 tox | 3T3 cytotox 2
C[C@H]1CCCCO[C@H](CN(C)Cc2ccncc2)[C@@H](C)CN([C@@H](C)CO)C(=O)c2cc(NC(=O)Nc3ccc(F)cc3)ccc2O1 | -2 | 30 | 26 | . | . | . | .
C[C@@H]1CN([C@H](C)CO)C(=O)c2c(c3ccccc3n2C)-c2ccccc2CO[C@@H]1CN(C)Cc1ccc(C(F)(F)F)cc1 | 15 | -62 | . | . | . | . | .
COc1ccc(S(=O)(=O)N(C)C[C@H]2OCCCC[C@@H](C)Oc3ccc(NS(=O)(=O)c4ccc(F)cc4)cc3C(=O)N([C@@H](C)CO)C[C@@H]2C)cc1 | 4 | -34 | 104* | 103* | 76 | 10 | 8
COc1ccc2c3c([nH]c2c1)[C@H](CO)N(C(C)=O)CC31CCN(Cc2ccccc2Cl)CC1 | 2 | -50 | . | . | . | . | .
C[C@@H]1CN([C@@H](C)CO)S(=O)(=O)c2ccc(C3=CCCCC3)cc2O[C@H]1CN(C)C(=O)Cc1ccncc1 | -2 | -72 | 81 | . | . | . | .
O=S(=O)(N[C@H]1CC[C@@H](CCn2cc(-c3cccnc3)nn2)O[C@H]1CO)c1ccccc1 | -1 | 21 | 9 | . | . | . | .
CCC(=O)N(C)C[C@@H]1Oc2ncc(-c3ccc(C#N)cc3)cc2C(=O)N([C@@H](C)CO)C[C@@H]1C | 2 | 7 | 53 | . | . | . | .
C[C@H](CO)N1C[C@H](C)[C@@H](CN(C)C(=O)c2ccccc2)OCc2ccccc2-c2c(n(C)c3ccccc23)C1=O | . | -41 | 2 | . | . | . | .
CN(C)C(=O)c1ccc(-c2ccc([C@@H]3[C@@H](CO)N(C(=O)C4CCCCC4)[C@H]3C#N)cc2)cc1 | 1 | -31 | 89 | . | . | . | .
C[C@@H]1CN([C@@H](C)CO)C(=O)c2cc(C#CC3CCCCC3)cnc2O[C@@H]1CN(C)S(=O)(=O)c1cccc(F)c1 | -6 | -5 | . | . | . | . | .
O=C(Nc1ccc(C(F)(F)F)cc1)N[C@H]1CC[C@@H](CCNC(=O)c2ccccc2F)O[C@H]1CO | 2 | -22 | 139* | 45 | 31 | -14 | -4
CN1C[C@H]2[C@@H](c3ccccc31)[C@H](CO)N2Cc1ccccc1F | 6 | -78 | -32 | . | . | . | .
COc1ccc(S(=O)(=O)Nc2ccc3c(c2)C(=O)N([C@H](C)CO)C[C@H](C)[C@H](CN(C)S(=O)(=O)c2ccc(Cl)cc2)OCCCC[C@@H](C)O3)cc1 | 14 | -38 | 94 | . | . | . | .
CC(C)NC(=O)Nc1ccc2c(c1)C(=O)N([C@H](C)CO)C[C@@H](C)[C@@H](CN(C)Cc1ccc3c(c1)OCO3)OCCCC[C@@H](C)O2 | 1 | -48 | -3 | . | . | . | .
C[C@@H]1CN([C@@H](C)CO)S(=O)(=O)c2ccc(C#C[C@@H](C)O)cc2O[C@H]1CN(C)C(=O)Nc1ccccc1 | 3 | -68 | 61 | . | . | . | .
CCCC#Cc1ccc([C@H]2[C@@H](CO)N(S(=O)(=O)c3cccc(F)c3)[C@H]2C#N)cc1 | 8 | -6 | 89 | . | . | . | .
C[C@H](CO)N1C[C@H](C)[C@H](CN(C)Cc2ccc(F)cc2)Oc2cc(C#Cc3ccccn3)ccc2S1(=O)=O | 0 | -71 | 124* | 109* | 93 | -28 | 9
C[C@@H]1CCCCO[C@H](CN(C)CC2CCCCC2)[C@@H](C)CN([C@H](C)CO)C(=O)c2cc(NC(=O)Nc3cccc4ccccc34)ccc2O1 | 11 | -71 | 104 | . | . | . | .
COCC(=O)N1CC[C@@H]2[C@H]1c1cc(-c3cccc(OC)c3)ccc1N(C)[C@@H]2CO | 11 | 3 | 117* | 107* | 84 | 2 | -5
O=C(Nc1ccccc1)N1C[C@H]2[C@@H](c3ccccc31)[C@@H](CO)N2C(=O)c1ccncc1 | 1 | 8 | 33 | . | . | . | .
CN1c2ccc(-c3ccc(F)cc3)cc2[C@H]2[C@H](CCN2C(=O)Cc2ccccn2)[C@@H]1CO | -29 | -67 | ? | 110* | 54 | -36 | -7
C[C@@H](NC(=O)C[C@H]1CC[C@H]2[C@@H](COc3ccc(NS(=O)(=O)c4ccc(Cl)cc4)cc3C(=O)N2C)O1)c1ccccc1 | -4 | -5 | 33 | . | . | . | .
C[C@H]1CN([C@@H](C)CO)S(=O)(=O)c2ccc(-c3cccc(C#N)c3)cc2O[C@H]1CN(C)C(=O)Nc1cc(F)ccc1F | 4 | -18 | . | . | . | . | .
C[C@@H]1CN([C@@H](C)CO)C(=O)c2cccc(NC(=O)c3nc4ccccc4s3)c2O[C@@H]1CN(C)Cc1ccc(C(=O)O)cc1 | -4 | -23 | 40 | . | . | . | .
C[C@@H]1CN([C@@H](C)CO)C(=O)c2c(c3ccccc3n2C)-c2ccccc2CO[C@@H]1CN(C)Cc1ccncc1 | . | -56 | -10 | . | . | . | .
SMILES | C diff HTS | Pf Dd2 growth | T cruzi growth-1 | T cruzi growth-2 | T cruzi growth-3 | NIH3T3 tox | 3T3 cytotox 2
CN(C)C(=O)c1cccc(-c2ccc3c(c2)[C@H]2[C@H](CCN2C(=O)C2CCOCC2)[C@H](CO)N3)c1 | 5 | 8 | 92 | . | . | . | .
CCC(=O)N1C[C@@H]2[C@H](c3ccccc31)[C@@H](CO)N2Cc1ccccc1F | -2 | 6 | 19 | . | . | . | .
C[C@H]1CN([C@@H](C)CO)C(=O)CCCn2cc(nn2)CO[C@@H]1CN(C)C(=O)c1ccc(N2CCN(C)CC2)cc1 | -6 | -1 | -20 | . | . | . | .
C[C@@H]1CCCCO[C@H](CN(C)S(=O)(=O)c2ccc(Cl)cc2)[C@H](C)CN([C@H](C)CO)C(=O)c2cc(N(C)C)ccc2O1 | -13 | -69 | 101* | 104* | 24 | 14 | -3
COc1ccc(C#Cc2ccc3c(c2)O[C@@H](CN(C)C)[C@@H](C)CN([C@H](C)CO)S3(=O)=O)cc1 | 3 | -43 | 41 | . | . | . | .
COCC#Cc1ccc2c(c1)O[C@@H](CN(C)C(=O)c1ccccc1F)[C@@H](C)CN([C@H](C)CO)S2(=O)=O | 2 | -47 | 28 | . | . | . | .
O=S(=O)(c1ccc(F)cc1)N1CCCCN2[C@@H](CO)[C@@H](c3ccc(-c4ccccc4)cc3)[C@@H]2C1 | 37 | -69 | 91 | . | . | . | .
C[C@H]1CN([C@@H](C)CO)C(=O)c2ccccc2-c2ccccc2CO[C@H]1CN(C)S(=O)(=O)c1ccsc1 | -1 | 11 | -31 | . | . | . | .
Cc1ccc(-c2ccc3c(c2)O[C@H](CN(C)C(=O)Nc2ccc(F)cc2)[C@H](C)CN([C@@H](C)CO)S3(=O)=O)cc1 | -2 | 11 | 119* | 97* | 86 | -7 | 21
Cc1noc(C)c1NC(=O)N(C)C[C@@H]1Oc2ncc(C#CCN(C)C)cc2C(=O)N([C@@H](C)CO)C[C@H]1C | -5 | 41 | -20 | . | . | . | .
C[C@H]1CCCCO[C@H](CN(C)C(=O)Cc2ccccc2)[C@@H](C)CN([C@@H](C)CO)C(=O)c2cc(NC(=O)Nc3ccc4c(c3)OCO4)ccc2O1 | 1 | -71 | 115* | 112* | 5 | -15 | 3
